The results in this text go back to PubChem BioAssay (Tox21).

Records with an inconclusive call do not appear. The source made the active and inactive calls. Unless noted, calls come from the whole dose curve; as a rule, active = well fitted cell-killing curve with a large enough effect in the repeat runs; inconclusive = weak or mixed curves; inactive = no such curve, though single readings can be large or run the other way.

System in the first assay: not listed separately
Description: qHTS assay to identify small molecule agonists of the peroxisome proliferator-activated receptor delta (PPARd) signaling pathway - cell viability counter screen (AID 743211). Note: nearly all actives have a fitted effect of over 55% in size. Conditions: PPARd-bla HEK293H viability, CellTiter-Glo luminescence, 17 h; series mostly up to 62.6 µM. A digest of the protocol:
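HEK293H PPARd-bla, 3000 cells/well; 5 h preincubation 37C/5% CO2; cpd in DMSO, 17 h 37C; B/G FRET substrate 2 h RT; CellTiter-Glo 30 min RT, luminescence.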
(In general: Quantitative high-throughput screening tests each substance at several concentrations.)
In the case of `OCCCCC(O)CO` (stereo not drawn), the compound was called inactive.

Consider `CCCCCCCCC(=O)Cl`, for which the result was inactive.

On to `ClCCCl`, for which the result was inactive.

As for `CC(C)CCCCOC(=O)c1ccccc1C(=O)OCCCCC(C)C`, the compound was classed as inactive.

For the compound `C=COCCOCCOCCOC=C`, the result was inactive.

With `c1ccc2nccnc2c1`, the call was inactive.

Take `O=C(NCCc1c[nH]c2ccccc12)c1cccnc1`: the call was inactive.

With `CCCCCCCCC1CCC(=O)O1` (stereo not drawn), the call was inactive.

As for `CC1COc2ccccc2N1` (stereo not drawn), the compound was classed as inactive.

Turning to `CCCCNC1CC(C)(C)NC(C)(C)C1`, the outcome was inactive.

As for `C#CC(C)N(C)C(=O)Nc1ccc(Cl)cc1` (stereo not drawn), the compound was called inactive.

As for `CN1C(C)(C)CCCC1(C)C`, the result was inactive.

For the compound `O=S(=O)(O)c1cc(O)c2ccc(Nc3ccccc3)cc2c1`, the compound was called inactive.

Turning to `CC(C)c1ccc2cc(C(C)C)ccc2c1`, the call was inactive.

Turning to `O=C(c1ccc(O)cc1)c1ccc(O)c(O)c1O`, the result was inactive.

For the compound `CC(C)(C)c1nnc(NS(=O)(=O)c2ccc(N)cc2)s1`, the result was inactive.

Regarding `C[C@@H]1O[C@@H](O[C@@H]2[C@@H](O)[C@H](OCCc3ccc(O)c(O)c3)O[C@H](CO[C@@H]3O[C@H](CO)[C@@H](O)[C@H](O)[C@H]3O)[C@H]2OC(=O)/C=C/c2ccc(O)c(O)c2)[C@H](O)[C@H](O)[C@H]1O`, the compound was called inactive.

In the case of `CC(C)CC(=O)O`, the compound was called inactive.

Consider `Cc1cccc(OCC(O)CNC(C)(C)C)c1C` (stereo not drawn), for which the result was inactive.

Consider `CCCC(=O)C(C)=O`, for which the compound was classed as inactive.

As to `O=S(=O)(O)c1ccc2cc(O)c(S(=O)(=O)O)cc2c1`, the compound was classed as inactive.

Turning to `CCCOC(OCCC)OCCC`, the outcome was inactive.

Take `COc1cc(N)ccc1C`: the compound was classed as inactive.

With `COc1cc(NS(=O)(=O)c2ccc(N)cc2)nc(OC)n1`, the result was inactive.

`CC(C)(C)c1cc(CCC(=O)NN)cc(C(C)(C)C)c1O`: the compound was called inactive.

Regarding `CC(N)C(=O)OC(C)(C)Cc1ccc(Cl)cc1` (stereo not drawn), the call was inactive.

With `CC(C(=O)O)c1ccc2c(c1)CC(=O)c1ccccc1S2` (stereo not drawn), the compound was classed as inactive.

Take `CC(C)C(=O)OCCc1ccccc1`: the result was inactive.

`COCCOC(=O)C1=C(C)NC(C)=C(C(=O)OC(C)C)C1c1cccc([N+](=O)[O-])c1` (stereo not drawn): the result was inactive.

As to `COc1cc2c(cc1OC)[C@@H]1CC(=O)[C@@H](CC(C)C)CN1CC2`, the call was inactive.

In the case of `C=CCCCCCCCCCCCC`, the result was inactive.

Regarding `Cc1cc2cc3c(C)cc(=O)oc3c(C)c2o1`, the outcome was inactive.

`CC1=CCC(C(C)C)=CC1`: the compound was called inactive.

As to `Cc1ccc(S(=O)(=O)O)c(C)c1`, the compound was classed as inactive.

Regarding `Nc1ccc([N+](=O)[O-])c(N)c1`, the compound was called inactive.

For the compound `Cc1ccccc1N=O`, the outcome was inactive.

Regarding `CC[C@H](C)C(=O)O[C@H]1C[C@H](O)C=C2C=C[C@H](C)[C@H](CC[C@@H](O)C[C@@H](O)CC(=O)O)[C@H]21`, the call was inactive.

In another assay the target is Peroxisome proliferator-activated receptor delta (Homo sapiens) (UniProt Q03181). Description: qHTS assay to identify small molecule agonists of the peroxisome proliferator-activated receptor delta (PPARd) signaling pathway (AID 743212; calls by dose curve). As to conditions: HEK293H PPARd-UAS-bla, beta-lactamase FRET ratio, 17 h; series mostly up to 62.6 µM. A digest of the protocol: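 Cells expressing a UAS-driven beta-lactamase reporter (PPARd-bla HEK293H) were given test compounds after a 5 h settle and kept at 37 C. Reporter activity was then measured as FRET fluorescence using LiveBLAzer B/G substrate.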
Chain of Peroxisome proliferator-activated receptor delta (Homo sapiens) (Q03181 whole entry, looked up): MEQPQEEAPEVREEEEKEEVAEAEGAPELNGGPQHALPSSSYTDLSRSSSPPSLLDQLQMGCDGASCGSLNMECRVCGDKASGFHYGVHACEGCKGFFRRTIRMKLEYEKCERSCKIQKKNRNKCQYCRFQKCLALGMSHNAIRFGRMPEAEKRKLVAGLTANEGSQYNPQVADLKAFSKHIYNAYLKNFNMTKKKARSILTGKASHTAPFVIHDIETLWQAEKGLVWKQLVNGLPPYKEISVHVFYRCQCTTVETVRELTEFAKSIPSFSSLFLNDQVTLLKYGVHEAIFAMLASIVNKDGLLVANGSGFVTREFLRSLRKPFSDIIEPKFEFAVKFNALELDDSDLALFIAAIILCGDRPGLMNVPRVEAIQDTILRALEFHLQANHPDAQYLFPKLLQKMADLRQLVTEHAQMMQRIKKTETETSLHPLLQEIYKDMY
On to `OCCCCC(O)CO` (stereo not drawn), for which the outcome was inactive.

For the compound `CCCCCCCCC(=O)Cl`, the result was inactive.

In the case of `ClCCCl`, the result was inactive.

For `CC(C)CCCCOC(=O)c1ccccc1C(=O)OCCCCC(C)C`, the result was inactive.

`C=COCCOCCOCCOC=C`: the result was inactive.

Take `CCCCCCCCC1CCC(=O)O1` (stereo not drawn): the result was inactive.

As for `CC1COc2ccccc2N1` (stereo not drawn), the result was inactive.

Take `CCCCNC1CC(C)(C)NC(C)(C)C1`: the result was inactive.

For the compound `C#CC(C)N(C)C(=O)Nc1ccc(Cl)cc1` (stereo not drawn), the result was inactive.

As for `CN1C(C)(C)CCCC1(C)C`, the outcome was inactive.

Consider `O=C(c1ccc(O)cc1)c1ccc(O)c(O)c1O`, for which the result was inactive.

For `CC(C)(C)c1nnc(NS(=O)(=O)c2ccc(N)cc2)s1`, the outcome was inactive.

`C[C@@H]1O[C@@H](O[C@@H]2[C@@H](O)[C@H](OCCc3ccc(O)c(O)c3)O[C@H](CO[C@@H]3O[C@H](CO)[C@@H](O)[C@H](O)[C@H]3O)[C@H]2OC(=O)/C=C/c2ccc(O)c(O)c2)[C@H](O)[C@H](O)[C@H]1O`: the result was inactive.

As to `CC(C)CC(=O)O`, the outcome was inactive.

With `CCCC(=O)C(C)=O`, the outcome was inactive.

Consider `O=S(=O)(O)c1ccc2cc(O)c(S(=O)(=O)O)cc2c1`, for which the result was inactive.

On to `CCCOC(OCCC)OCCC`, for which the result was inactive.

Regarding `COc1cc(N)ccc1C`, the result was inactive.

For the compound `COc1cc(NS(=O)(=O)c2ccc(N)cc2)nc(OC)n1`, the result was inactive.

In the case of `CC(C)(C)c1cc(CCC(=O)NN)cc(C(C)(C)C)c1O`, the result was inactive.

With `CC(N)C(=O)OC(C)(C)Cc1ccc(Cl)cc1` (stereo not drawn), the result was inactive.

For `CCCN1C[C@H](CSC)C[C@@H]2c3cccc4[nH]cc(c34)C[C@H]21`, the result was inactive.

Take `CC(C)C(=O)OCCc1ccccc1`: the outcome was inactive.

Consider `COCCOC(=O)C1=C(C)NC(C)=C(C(=O)OC(C)C)C1c1cccc([N+](=O)[O-])c1` (stereo not drawn), for which the outcome was inactive.

On to `COc1cc2c(cc1OC)[C@@H]1CC(=O)[C@@H](CC(C)C)CN1CC2`, for which the result was inactive.

In the case of `C=CCCCCCCCCCCCC`, the result was inactive.

As for `Cc1cc2cc3c(C)cc(=O)oc3c(C)c2o1`, the result was inactive.

Take `Cc1ccc(S(=O)(=O)O)c(C)c1`: the outcome was inactive.

In the case of `Nc1ccc([N+](=O)[O-])c(N)c1`, the outcome was inactive.

For the compound `Cc1ccccc1N=O`, the outcome was inactive.

On to `CC[C@H](C)C(=O)O[C@H]1C[C@H](O)C=C2C=C[C@H](C)[C@H](CC[C@@H](O)C[C@@H](O)CC(=O)O)[C@H]21`, for which the outcome was inactive.

System in another assay: not listed separately
Description: qHTS assay to identify small molecule antagonists of the peroxisome proliferator-activated receptor delta (PPARd) signaling pathway - cell viability counter screen (AID 743213). Note: nearly all actives have a fitted effect of over 50% in size. Conditions: PPARd-bla HEK293H viability, CellTiter-Glo luminescence, 17 h; series mostly up to 62 µM. Summed up:
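Cytotoxicity counter screen: CellTiter-Glo luminescence read 30 min after addition, in the same wells as the reporter assay. There, PPARd UAS-bla HEK293H cells (3000/well) were treated 17 h at 37 C with compound and 300 nM L165041.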
As for `CCCCCCCCC(=O)Cl`, the call was inactive.

Consider `CC(C)CCCCOC(=O)c1ccccc1C(=O)OCCCCC(C)C`, for which the compound was classed as inactive.

Regarding `c1ccc2nccnc2c1`, the outcome was inactive.

For `CCCCCCCCC1CCC(=O)O1` (stereo not drawn), the compound was classed as inactive.

Consider `CC1COc2ccccc2N1` (stereo not drawn), for which the result was inactive.

Take `CCCCNC1CC(C)(C)NC(C)(C)C1`: the outcome was inactive.

Consider `C#CC(C)N(C)C(=O)Nc1ccc(Cl)cc1` (stereo not drawn), for which the result was inactive.

For `CN1C(C)(C)CCCC1(C)C`, the call was inactive.

On to `CC(C)c1ccc2cc(C(C)C)ccc2c1`, for which the result was inactive.

For the compound `O=C(c1ccc(O)cc1)c1ccc(O)c(O)c1O`, the outcome was inactive.

For the compound `CC(C)(C)c1nnc(NS(=O)(=O)c2ccc(N)cc2)s1`, the outcome was inactive.

With `CC(C)CC(=O)O`, the compound was classed as inactive.

On to `Cc1cccc(OCC(O)CNC(C)(C)C)c1C` (stereo not drawn), for which the call was inactive.

On to `CCCC(=O)C(C)=O`, for which the compound was called inactive.

For `COc1cc(N)ccc1C`, the outcome was inactive.

Take `COc1cc(NS(=O)(=O)c2ccc(N)cc2)nc(OC)n1`: the result was inactive.

Take `CC(C(=O)O)c1ccc2c(c1)CC(=O)c1ccccc1S2` (stereo not drawn): the compound was classed as inactive.

In the case of `CC(C)C(=O)OCCc1ccccc1`, the result was inactive.

On to `COc1cc2c(cc1OC)[C@@H]1CC(=O)[C@@H](CC(C)C)CN1CC2`, for which the outcome was inactive.

In the case of `Cc1cc2cc3c(C)cc(=O)oc3c(C)c2o1`, the compound was classed as inactive.

On to `CC1=CCC(C(C)C)=CC1`, for which the call was inactive.

As to `Cc1ccc(S(=O)(=O)O)c(C)c1`, the call was inactive.

As to `Nc1ccc([N+](=O)[O-])c(N)c1`, the outcome was inactive.

Consider `Cc1ccccc1N=O`, for which the compound was classed as inactive.

As for `CC[C@H](C)C(=O)O[C@H]1C[C@H](O)C=C2C=C[C@H](C)[C@H](CC[C@@H](O)C[C@@H](O)CC(=O)O)[C@H]21`, the result was inactive.
